Experiment in all cases: growth inhibition (% activity, log2 RLU normalised to DMSO / staurosporine); higher = more growth inhibition
What all share (details): 33 µM

In one experiment the test system is DIPGX29 (H3.3 K27M diffuse intrinsic pontine glioma line). A digest of the protocol: (§1)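 Cells (pHGG lines and H9-derived neural stem cells) were plated on Geltrex-coated 384-well plates and exposed to approved drugs at a single final concentration of about 33 μM, in triplicate, for 7 days at 37 °C, 5% CO2. Log2-transformed CellTiter-Glo luminescence was normalised per plate to % activity between solvent and positive control wells, and the growth-inhibition value is the median over replicates.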

Another experiment deals with DIPGX37 (H3.3 K27M diffuse intrinsic pontine glioma line). Put shortly: as §1
In a further experiment the test system is DIPGX7 (H3.3 K27M diffuse intrinsic pontine glioma line). Put shortly: as §1
The test system of another experiment is DIPGX9 (diffuse intrinsic pontine glioma line). Put shortly: as §1
Another experiment deals with HGGX39 (paediatric high-grade glioma line). Put shortly:
as §1

A further experiment concerns HGGX6 (H3.3 G34R paediatric high-grade glioma line). A digest of the protocol: as §1
A further experiment has as its system HNSC. A digest of the protocol:
as §1

For another experiment, the system named is SUDIPGIV (diffuse intrinsic pontine glioma line)
Put shortly:
as §1

The next experiment has as its system SUDIPGVI (diffuse intrinsic pontine glioma line)
Put shortly: as §1

The next experiment deals with SUDIPGXIII (diffuse intrinsic pontine glioma line)
A digest of the protocol:
as §1

For 10 molecules, growth inhibition results are on record in the supplement of paper PMC8253809.

Regarding `C#C[C@]1(OC(C)=O)CC[C@H]2[C@@H]3CCC4=C[C@@H](OC(C)=O)CC[C@@H]4[C@H]3CC[C@@]21C`, the growth inhibition with DIPGX29 is 0.289%; with DIPGX37 it was 0.452%; with DIPGX7, -1.67%; in the experiment with DIPGX9, 1.3%; in the experiment on HGGX39 it was -0.196%; in the experiment with HGGX6, 0.0724%. Also, the growth inhibition with HNSC is 1.57%; in the experiment with SUDIPGIV it was -1.23%; in the experiment with SUDIPGVI, 1.15%; in the experiment on SUDIPGXIII it was 1.62%.
On to `CN1CCCC(n2nc(Cc3ccc(Cl)cc3)c3ccccc3c2=O)CC1` (stereo not given), for which the growth inhibition in the experiment on DIPGX29 came out at 3.68%; with DIPGX37, 2.48%; in the experiment on DIPGX7, 4.68%; with DIPGX9 it was 2.54%; with HGGX39, 7.54%; with HGGX6, 3.65%. The growth inhibition in the experiment with HNSC was determined as 0.14%; in the experiment with SUDIPGIV it was 1.76%; in the experiment on SUDIPGVI, 0.965%; with SUDIPGXIII, 2.09%.
Turning to `COc1ccc2[nH]cc(CCNC(C)=O)c2c1`, the growth inhibition in the experiment on DIPGX29 is -2.35%; with DIPGX37 it was -0.423%; with DIPGX7 it was -1.32%; with DIPGX9, -1.49%; in the experiment with HGGX39, -1.11%; in the experiment on HGGX6, -2.19%. In addition, the growth inhibition with HNSC is -1.52%; with SUDIPGIV, -1.67%; in the experiment with SUDIPGVI, -0.827%; in the experiment with SUDIPGXIII it was -1.28%.
Turning to `CCOC(=O)C1=C[C@@H](OC(CC)CC)[C@H](NC(C)=O)[C@@H](N)C1`, the growth inhibition in the experiment on DIPGX29 is -0.948%; with DIPGX37, 0.933%; with DIPGX7 it was -0.6%; in the experiment on DIPGX9, -0.724%; in the experiment with HGGX39 it was -0.188%; in the experiment with HGGX6, 0.263%. Further, the growth inhibition in the experiment with HNSC was 0.516%; in the experiment with SUDIPGIV, 1.15%; in the experiment on SUDIPGVI it was 0.0268%; in the experiment with SUDIPGXIII, -0.397%.
`CC(C)CN(C[C@@H](O)[C@H](Cc1ccccc1)NC(=O)O[C@H]1CCOC1)S(=O)(=O)c1ccc(N)cc1`: the growth inhibition with DIPGX29 is -0.715%; with DIPGX37, -0.112%; in the experiment on DIPGX7, -0.0284%; in the experiment on DIPGX9 it was -0.297%; in the experiment on HGGX39, -0.345%; in the experiment on HGGX6, -0.047%. Besides, the growth inhibition with HNSC was -1.76%; in the experiment with SUDIPGIV it was -2.74%; with SUDIPGVI, -1.11%; with SUDIPGXIII, 0.567%.
Turning to `COc1cc(/C=C/C(=O)CC(=O)/C=C/c2ccc(O)c(OC)c2)ccc1O`, the growth inhibition with DIPGX29 was -0.948%; in the experiment with DIPGX37, 1.27%; in the experiment on DIPGX7, 1.4%; in the experiment on DIPGX9 it was 0.547%; with HGGX39, 0.698%; with HGGX6 it was 1.98%. For the same molecule, the growth inhibition in the experiment with HNSC is -1.04%; in the experiment on SUDIPGIV, -2.56%; with SUDIPGVI it was 0.323%; with SUDIPGXIII, -11.1%.
`CC[C@H](C)C(=O)O[C@H]1CCC=C2C=C[C@H](C)[C@H](CC[C@@H]3C[C@@H](O)CC(=O)O3)[C@H]21`: the growth inhibition was 3.29% in the experiment with DIPGX29; -2.48% in the experiment with DIPGX37; 9.34% with DIPGX7; 3.1% in the experiment with DIPGX9; 21.1% in the experiment with HGGX39; 12.9% in the experiment on HGGX6. For the same molecule, the growth inhibition was 47.3% in the experiment with HNSC, 15.3% in the experiment with SUDIPGIV, -4.05% in the experiment with SUDIPGVI and 28.8% in the experiment with SUDIPGXIII.
For the molecule `C=C1/C(=C\C=C2/CCC[C@]3(C)[C@@H]([C@H](C)CCCC(C)C)CC[C@@H]23)C[C@@H](O)C[C@@H]1O`, the growth inhibition in the experiment with DIPGX29 was -0.46%; with DIPGX37 it was 2.45%; in the experiment with DIPGX7, 4.43%; with DIPGX9, 1.86%; with HGGX39 it was 3.21%; in the experiment with HGGX6 it was 3.92%. The growth inhibition in the experiment on HNSC stood at 1.06%; with SUDIPGIV, 0.347%; with SUDIPGVI it was 1.52%; in the experiment with SUDIPGXIII, 0.72%.
Take `Clc1ccc(COC(Cn2ccnc2)c2ccc(Cl)cc2Cl)cc1` (stereo not given): the growth inhibition with DIPGX29 amounted to 1.53%; with DIPGX37, 4.62%; in the experiment with DIPGX7 it was 0.954%; in the experiment on DIPGX9 it was 4%; with HGGX39, 9.31%; with HGGX6, 8.25%. For the same molecule, the growth inhibition in the experiment on HNSC was determined as 7.53%; in the experiment with SUDIPGIV it was 11.7%; with SUDIPGVI it was 1.21%; with SUDIPGXIII, 7.66%.
In the case of `COc1cc2nccc(Oc3ccc(NC(=O)C4(C(=O)Nc5ccc(F)cc5)CC4)cc3)c2cc1OC`, the growth inhibition with DIPGX29 is 2.36%; in the experiment on DIPGX37, 6.14%; in the experiment with DIPGX7, 9.24%; in the experiment with DIPGX9, 6.67%; in the experiment on HGGX39 it was 4.78%; in the experiment with HGGX6, 17.7%. In addition, the growth inhibition with HNSC came out at 42%; with SUDIPGIV, 0.288%; in the experiment on SUDIPGVI, 5.98%; in the experiment with SUDIPGXIII, 2%.
